Where a name gives a salt, the structure may show the parent alone. ± gives the standard deviation of the averaged measurements.
Key:
[1] = tested on: Saccharomyces cerevisiae BY4741 SeMeCo community; test: mean cell size (pixel area) (pixels); higher = larger cells; settings: 10 µM; 24 h; SM minimal medium
Method in brief: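 Mean cell pixel area per well was determined by automated confocal microscopy with Harmony analysis of paraformaldehyde-fixed cells. The cells, a Saccharomyces cerevisiae BY4741 community of four plasmids that each complement one auxotrophy and carry a fluorescent marker, were incubated for 24 h with drug at a final 10 µM in SM medium in 384-well plates. Numbers are averaged over 3 replicates. Same SeMeCo high-content imaging drug screen: Selleck FDA-approved drugs at 10 µM, 24 h in SM medium, 384-well plates, 3 replicates.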

[2] = tested on: Saccharomyces cerevisiae BY4741 SeMeCo community; test: z-score of prototroph abundance vs DMSO median; higher = larger share of this subpopulation than in DMSO controls; settings: 10 µM; 24 h; SM minimal medium; subpopulation (auxotrophy): Prototroph
Method in brief: (§1)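 Scoring was based on each subpopulation's abundance, expressed as a z-score against the vehicle-well median. A Saccharomyces cerevisiae BY4741 community with four plasmids, each restoring one auxotrophy and encoding a distinct fluorescent protein, was pre-grown overnight to OD600 1.0, diluted to 0.3, and added at 70 µl to 384-well plates acoustically predosed with library drugs (10 µM final). It then grew 24 h in minimal SM medium before paraformaldehyde fixation and automated confocal microscopy, with single-auxotroph fluorescent strains setting thresholds and autofluorescence correction.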

[3] = tested on: Saccharomyces cerevisiae BY4741 SeMeCo community; test: z-score of subpopulation abundance vs DMSO median, subpopulation auxotrophic for M; higher = larger share of this subpopulation than in DMSO controls; settings: 10 µM; 24 h; SM minimal medium; subpopulation (auxotrophy): M
Method in brief: as §1

[4] = tested on: Saccharomyces cerevisiae BY4741 SeMeCo community; test: z-score of subpopulation abundance vs DMSO median, subpopulation auxotrophic for L; higher = larger share of this subpopulation than in DMSO controls; settings: 10 µM; 24 h; SM minimal medium; subpopulation (auxotrophy): L
Method in brief: as §1

[5] = tested on: Saccharomyces cerevisiae BY4741 SeMeCo community; test: z-score of subpopulation abundance vs DMSO median, subpopulation auxotrophic for U; higher = larger share of this subpopulation than in DMSO controls; settings: 10 µM; 24 h; SM minimal medium; subpopulation (auxotrophy): U
Method in brief: as §1

[6] = tested on: Saccharomyces cerevisiae BY4741 SeMeCo community; test: z-score of subpopulation abundance vs DMSO median, subpopulation auxotrophic for H; higher = larger share of this subpopulation than in DMSO controls; settings: 10 µM; 24 h; SM minimal medium; subpopulation (auxotrophy): H
Method in brief: as §1

[7] = tested on: Saccharomyces cerevisiae BY4741 SeMeCo community; test: z-score of subpopulation abundance vs DMSO median, subpopulation auxotrophic for LM; higher = larger share of this subpopulation than in DMSO controls; settings: 10 µM; 24 h; SM minimal medium; subpopulation (auxotrophy): LM
Method in brief: as §1

[8] = tested on: Saccharomyces cerevisiae BY4741 SeMeCo community; test: z-score of subpopulation abundance vs DMSO median, subpopulation auxotrophic for HM; higher = larger share of this subpopulation than in DMSO controls; settings: 10 µM; 24 h; SM minimal medium; subpopulation (auxotrophy): HM
Method in brief: as §1

[9] = tested on: Saccharomyces cerevisiae BY4741 SeMeCo community; test: z-score of subpopulation abundance vs DMSO median, subpopulation auxotrophic for HU; higher = larger share of this subpopulation than in DMSO controls; settings: 10 µM; 24 h; SM minimal medium; subpopulation (auxotrophy): HU
Method in brief: as §1

[10] = tested on: Saccharomyces cerevisiae BY4741 SeMeCo community; test: z-score of subpopulation abundance vs DMSO median, subpopulation auxotrophic for UM; higher = larger share of this subpopulation than in DMSO controls; settings: 10 µM; 24 h; SM minimal medium; subpopulation (auxotrophy): UM
Method in brief: as §1

[11] = tested on: Saccharomyces cerevisiae BY4741 SeMeCo community; test: z-score of subpopulation abundance vs DMSO median, subpopulation auxotrophic for HL; higher = larger share of this subpopulation than in DMSO controls; settings: 10 µM; 24 h; SM minimal medium; subpopulation (auxotrophy): HL
Method in brief: as §1

[12] = tested on: Saccharomyces cerevisiae BY4741 SeMeCo community; test: z-score of subpopulation abundance vs DMSO median, subpopulation auxotrophic for HLU; higher = larger share of this subpopulation than in DMSO controls; settings: 10 µM; 24 h; SM minimal medium; subpopulation (auxotrophy): HLU
Method in brief: as §1

[13] = tested on: Saccharomyces cerevisiae BY4741 SeMeCo community; test: z-score of subpopulation abundance vs DMSO median, subpopulation auxotrophic for HLM; higher = larger share of this subpopulation than in DMSO controls; settings: 10 µM; 24 h; SM minimal medium; subpopulation (auxotrophy): HLM
Method in brief: as §1

[14] = tested on: Saccharomyces cerevisiae BY4741 SeMeCo community; test: z-score of subpopulation abundance vs DMSO median, subpopulation auxotrophic for HUM; higher = larger share of this subpopulation than in DMSO controls; settings: 10 µM; 24 h; SM minimal medium; subpopulation (auxotrophy): HUM
Method in brief: as §1

[15] = tested on: Saccharomyces cerevisiae BY4741 SeMeCo community; test: z-score of subpopulation abundance vs DMSO median, subpopulation auxotrophic for LUM; higher = larger share of this subpopulation than in DMSO controls; settings: 10 µM; 24 h; SM minimal medium; subpopulation (auxotrophy): LUM
Method in brief: as §1

[16] = tested on: Saccharomyces cerevisiae BY4741 SeMeCo community; test: z-score of subpopulation abundance vs DMSO median, subpopulation auxotrophic for HLUM; higher = larger share of this subpopulation than in DMSO controls; settings: 10 µM; 24 h; SM minimal medium; subpopulation (auxotrophy): HLUM
Method in brief: as §1

[17] = tested on: Saccharomyces cerevisiae BY4741 SeMeCo community; test: z-score of subpopulation abundance vs DMSO median, subpopulation auxotrophic for LU; higher = larger share of this subpopulation than in DMSO controls; settings: 10 µM; 24 h; SM minimal medium; subpopulation (auxotrophy): LU
Method in brief: as §1

Compound	mean cell size [1]	z-score of prototroph abundance [2]	z-score of subpopulation abundance [3]	z-score of subpopulation abundance [4]	z-score of subpopulation abundance [5]	z-score of subpopulation abundance [6]	z-score of subpopulation abundance [7]	z-score of subpopulation abundance [8]	z-score of subpopulation abundance [9]	z-score of subpopulation abundance [10]	z-score of subpopulation abundance [11]	z-score of subpopulation abundance [12]	z-score of subpopulation abundance [13]	z-score of subpopulation abundance [14]	z-score of subpopulation abundance [15]	z-score of subpopulation abundance [16]	z-score of subpopulation abundance [17]
CCCC(=O)OCOC(=O)C1=C(C)NC(C)=C(C(=O)OC)C1c1cccc(Cl)c1Cl (configuration not stated) [Clevidipine Butyrate]	12.4 ± 0.13	1.07	4.72	2.14	-3.89	1.96	3.42	2.78	-5.62	-5.87	2.31	-3.55	3.24	-4.83	-4.1	0.59	
O=c1[nH]cc(F)c(=O)[nH]1 [Fluorouracil (5-Fluoracil, 5-FU)]	13.9 ± 0.2	-10.5	-2.62	-0.27	0.26	13.4	0.7	18.4	8.79	2.82	6.71	10.4	22.3	12.3	3.63	22.5	
CCc1c(C)[nH]c2c1C(=O)C(CN1CCOCC1)CC2 (configuration not stated) [Molindone hydrochloride]	12.2 ± 0.13	0.46	-0.61		-0.6	-0.43			-0.73	-0.67	0.22	0.45		-0.76	-0.28	0.04	-0.32
CC(=O)OCC1=C(C(=O)O)N2C(=O)[C@@H](NC(=O)Cc3cccs3)[C@H]2SC1 [Cephalothin]	12.7 ± 0.19	0.3	1.49	-0.16	-1.22	0.18	0.02	1.49	-0.81	-0.2	-0.42	-0.21	0.05	-0.69	-0.19	-0.41	
CN[C@@H]1[C@H](O)[C@H](NC)[C@H]2O[C@@]3(O)C(=O)C[C@@H](C)O[C@H]3O[C@@H]2[C@H]1O [Spectinomycin 2HCl]	12.6 ± 0.18	-0.2	-0.21		0.77	-0.79	-1.03	-0.56	0.25	0.51	-0.34	0.02	-0.57		-0.18		-0.16
c1ccc(-c2ccc(C(c3ccccc3)n3ccnc3)cc2)cc1 (configuration not stated) [Bifonazole]	12.65 ± 0.082	-0.9	3.3		-0.36		0.64	-0.61	1.01	0.46	1.27	0.9		0.21	0.94	2.46	-0.8
N[C@@H](CCC(=O)O)C(=O)O [(S)-Glutamic acid]	12.1 ± 0.22		-0.4	0.52	0.05	0.17	0.15	-0.08	-0.75		-0.27	-0.63	0.07	-0.56	-0.99	0.06	
COCC1=C(C(=O)OC(C)OC(=O)OC(C)C)N2C(=O)[C@@H](NC(=O)/C(=N\OC)c3csc(N)n3)[C@H]2SC1 (some centres not stated) [Cefpodoxime proxetil]	12.25 ± 0.089	-0.89	0.5	-0.07	0.51	-0.09	0.62	0.76	0.99	0.01		0.57	-0.08		0.36	0.35	
CC(C)Cc1ccc(C(C)C(=O)O)cc1 (configuration not stated) [Ibuprofen Lysine]	13 ± 0.042	3.98	-0.7	-0.17	-3.65	-0.2	-0.77	-1.04	-2.64	-4.66	-0.13	-1.49	-0.36		-2.47	-1.27	
CO/N=C(\C(=O)N[C@@H]1C(=O)N2C(C(=O)O)=C(COC(C)=O)CS[C@H]12)c1csc(N)n1 [Cefotaxime sodium]		-0.43	0.24	-0.14	1.03		1.08	-0.37	-0.11	0.17	-0.46	0.33	0	-0.16	0.05	0.47	
C[C@H](NCc1ccc(OCc2cccc(F)c2)cc1)C(N)=O [Safinamide Mesylate]	12.4 ± 0.16	-0.78	0.58	0.79	-0.34	0.45	0.94	1.04		0.17	0.64	0.4	0.54	0.75	0.24	0.33	
CCc1cccc2c3c([nH]c12)C(CC)(CC(=O)O)OCC3 (configuration not stated) [Etodolac]	12.5 ± 0.19	1.07	-0.55	-0.55	0.62	-0.66	0.26	-0.61	-0.8	-0.43	-0.44	-0.48	-0.82	-0.52			
Cc1ccc(Nc2c(F)cccc2Cl)c(CC(=O)O)c1 [Lumiracoxib]	12.9 ± 0.21	1.08	0.63	-1.37	-0.66	-0.79	0.14	0				-0.53	3.33	-1.5		-0.5	
COc1ccc2cc3[n+](cc2c1OC)CCc1cc2c(cc1-3)OCO2 [Berberine chloride]	12.5 ± 0.26	-0.22	0.33	0.44	-0.13	0.04	0.14	-0.15	-0.79	-0.09	0.31	0.27	-0.32	-0.38		-0.12	

Reference: the supplement of paper PMC8975748
